From PubChem BioAssay
Activity calls are given as the source filed them. Unless noted, how the calls were made is not given here.

Legend:
[1] = test system: Wnt5a (protein binding on small-molecule microarray); experiment: small molecules binding Wnt5a protein – biophysical, small-molecule microarray, 635/667 nm fluorescence, primary screen (AID 1142); settings: 635 nm fluorescence, higher = more signal;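 further: fluorescence read at 667 nm with signal to noise per printed feature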
[2] = ATP-based viability of Huh7 replicon cells – cell-based, CellTiter-Glo luminescence, basal, 48 h, cytotoxicity control for HCV replication inhibitor project, primary screen (AID 1143); settings: higher = more signal, called active from +8 up or from −8 down;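 further: Huh7 hepatoma cells carrying a hepatitis C replication reporter with no stimulus; test concentration not given here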
[3] = Pseudomonas biofilm growth suppression – PAO1 strain, BacTiter-Glo luminescence, LB-PBS, primary screen (AID 1144); settings: P. aeruginosa PAO1 biofilm, 12 h, higher = more signal
[4] = basal CRE-LacZ reporter activity in PC12 – cell-based, unstimulated, primary screen (AID 1145); settings: no forskolin, luminescence, 4.5 h, higher = more signal, called active from +8 up or from −8 down
[5] = forskolin-driven CRE-LacZ activity in PC12 – cell-based, CRE-LacZ reporter, forskolin-stimulated, primary screen (AID 1146); settings: luminescence, 4.5 h, higher = more signal, called active from +8 up or from −8 down;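 further: PC12 cells with 6xCRE LacZ reporter stimulated by forskolin 10 µM; beta-galactosidase reporter signal reflecting CREB driven transcription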
[6] = biological target: Streptavidin (Streptomyces avidinii) (UniProt P22629); experiment: compounds binding control protein streptavidin – biophysical, small-molecule microarray, 635/667 nm fluorescence, artefact control for SMM compound annotation, primary screen (AID 1147); settings: higher = more signal;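 further: signal reflects streptavidin binding to arrayed compounds as a control protein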
Sequence of Streptavidin (Streptomyces avidinii) (P22629 whole entry, looked up): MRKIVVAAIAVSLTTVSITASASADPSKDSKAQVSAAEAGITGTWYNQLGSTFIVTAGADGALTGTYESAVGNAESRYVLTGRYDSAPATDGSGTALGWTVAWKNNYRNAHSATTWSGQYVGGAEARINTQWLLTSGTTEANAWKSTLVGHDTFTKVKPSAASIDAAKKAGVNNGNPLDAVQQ

[7] = probe aInhba binding on compound microarray – biochemical, small-molecule microarray, 635/667 nm fluorescence, primary screen (AID 1148); settings: higher = more signal;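 further: score merges 667nm spot fluorescence with signal-to-noise for antibody binding to printed compounds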
Torsin-1A (Homo sapiens) [8] = biological target: Torsin-1A (Homo sapiens) (UniProt O14656); experiment: TOR1A wild-type binding on microarray – cell lysate, small-molecule microarray, lysate, 635/667 nm, primary screen (AID 1149); settings: COS7 hTOR1A-WT lysate, 635 nm fluorescence, higher = more signal
Sequence of Torsin-1A (Homo sapiens) (O14656 whole entry, looked up): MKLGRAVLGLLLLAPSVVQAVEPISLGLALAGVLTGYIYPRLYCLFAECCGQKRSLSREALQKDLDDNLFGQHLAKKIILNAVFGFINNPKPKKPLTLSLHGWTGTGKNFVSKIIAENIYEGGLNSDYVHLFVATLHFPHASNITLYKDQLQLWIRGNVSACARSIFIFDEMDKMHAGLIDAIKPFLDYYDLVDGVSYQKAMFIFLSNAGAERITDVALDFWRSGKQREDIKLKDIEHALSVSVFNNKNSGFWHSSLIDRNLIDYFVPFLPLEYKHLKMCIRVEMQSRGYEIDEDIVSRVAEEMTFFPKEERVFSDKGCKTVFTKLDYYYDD

Torsin-1A (Homo sapiens) [9] = biological target: Torsin-1A (Homo sapiens) (UniProt O14656); experiment: torsin A mutant lysate binding on microarrays – cell lysate, small-molecule microarray, COS7 lysate, 635/667 nm fluorescence, primary screen (AID 1150); settings: COS7 hTOR1A mutant lysate, 635 nm fluorescence, higher = more signal;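 further: score pools 667 nm emission and signal to noise measuring lysate protein binding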
[10] = test system: Sonic hedgehog protein (Shh); experiment: Sonic hedgehog microarray binding compounds – biochemical, small-molecule microarray, 635/667 nm fluorescence, primary screen (AID 1151); settings: 635 nm fluorescence, higher = more signal;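 further: Shh protein binding to compounds spotted on small-molecule microarray slides; score combines spot fluorescence intensity with signal-to-noise across triplicate slides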
[11] = optical density shifts of acrAB sulA E. coli – strain DRC41, OD650, 48 h, E. coli filamentation inducer project, primary screen (AID 1152); settings: higher = more signal, called active from +8 up or from −8 down;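 further: E. coli MC1000 strain DRC41 lacking acrAB efflux pump and sulA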
[12] = probe aLefty1 binding on compound microarray – biochemical, small-molecule microarray, 635/667 nm fluorescence, primary screen (AID 1153); settings: higher = more signal;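 further: score merges spot fluorescence with signal-to-noise ratio from the scanned slide images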
[13] = plasmodial surface anion channel blockers, osmotic lysis – cell-based, P. falciparum Indochina, OD700, 1 h, primary screen (AID 1154); settings: P. falciparum Indochina infected RBC osmotic lysis, higher = more signal, called active from +8 up or from −8 down
[14] = plasmodial surface anion channel blockers, osmotic lysis – cell-based, P. falciparum Indochina, OD700, 2 h, primary screen (AID 1155);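 further: lysis reports solute entry through the parasite surface anion channel PSAC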; settings: P. falciparum Indochina infected erythrocytes, higher = more signal, called active from +8 up or from −8 down
[15] = changes in parasitized red cell lysis, either direction – P. falciparum Indochina, OD700, 3 h, PSAC antagonist project, primary screen (AID 1156); settings: P. falciparum-infected erythrocytes, osmotic lysis, higher = more signal, called active from +8 up or from −8 down
[16] = plasmodial surface anion channel blockers, osmotic lysis – cell-based, P. falciparum Indochina, OD700, 18 h, primary screen (AID 1157); settings: P. falciparum Indochina infected erythrocytes, osmotic lysis OD700, 18 h; higher = more signal, called active from +8 up or from −8 down
[17] = S6 kinase pathway phospho-S6 level changes – cell-based, A549, cytoblot, luminescence, serum-stimulated, primary screen (AID 1158); settings: 5 h, higher = more signal;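 further: serum-stimulated A549 lung adenocarcinoma cells; signal is phosphorylated S6 detected by cytoblot immunostaining with HRP secondary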
[18] = biological target: NADPH oxidase 2 (Homo sapiens) (UniProt P04839); experiment: compounds shifting NOX2 Amplex Red fluorescence – cell-based, HEK293-NOX2, PMA-stimulated, NOX inhibitor project, primary screen (AID 1159); settings: 45 min, higher = more signal, called active from +8 up or from −8 down; further: test concentration not given here
Sequence of NADPH oxidase 2 (Homo sapiens) (P04839 whole entry, looked up): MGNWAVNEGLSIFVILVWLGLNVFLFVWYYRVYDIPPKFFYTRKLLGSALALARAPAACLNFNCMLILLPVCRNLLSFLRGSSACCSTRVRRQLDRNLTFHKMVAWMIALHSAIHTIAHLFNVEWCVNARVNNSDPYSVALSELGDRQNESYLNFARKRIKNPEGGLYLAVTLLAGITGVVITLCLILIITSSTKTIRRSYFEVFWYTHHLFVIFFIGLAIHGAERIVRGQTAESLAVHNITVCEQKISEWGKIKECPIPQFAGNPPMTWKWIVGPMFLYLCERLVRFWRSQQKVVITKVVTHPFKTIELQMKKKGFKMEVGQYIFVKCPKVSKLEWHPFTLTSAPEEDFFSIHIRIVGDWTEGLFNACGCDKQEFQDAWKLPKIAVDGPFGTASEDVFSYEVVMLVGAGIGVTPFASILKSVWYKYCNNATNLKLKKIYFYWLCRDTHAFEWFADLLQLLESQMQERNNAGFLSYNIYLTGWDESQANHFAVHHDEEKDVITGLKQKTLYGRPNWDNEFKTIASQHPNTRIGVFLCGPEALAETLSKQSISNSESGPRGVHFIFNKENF

[19] = biological target: NADPH oxidase 4 (Homo sapiens) (UniProt Q9NPH5); experiment: compounds shifting NOX4 Amplex Red fluorescence – cell-based, HEK293-NOX4, tetracycline-induced, NOX inhibitor project, primary screen (AID 1160); settings: HEK293-NOX4, Amplex Red H2O2 fluorescence, 45 min; higher = more signal, called active from +8 up or from −8 down
Sequence of NADPH oxidase 4 (Homo sapiens) (Q9NPH5 whole entry, looked up): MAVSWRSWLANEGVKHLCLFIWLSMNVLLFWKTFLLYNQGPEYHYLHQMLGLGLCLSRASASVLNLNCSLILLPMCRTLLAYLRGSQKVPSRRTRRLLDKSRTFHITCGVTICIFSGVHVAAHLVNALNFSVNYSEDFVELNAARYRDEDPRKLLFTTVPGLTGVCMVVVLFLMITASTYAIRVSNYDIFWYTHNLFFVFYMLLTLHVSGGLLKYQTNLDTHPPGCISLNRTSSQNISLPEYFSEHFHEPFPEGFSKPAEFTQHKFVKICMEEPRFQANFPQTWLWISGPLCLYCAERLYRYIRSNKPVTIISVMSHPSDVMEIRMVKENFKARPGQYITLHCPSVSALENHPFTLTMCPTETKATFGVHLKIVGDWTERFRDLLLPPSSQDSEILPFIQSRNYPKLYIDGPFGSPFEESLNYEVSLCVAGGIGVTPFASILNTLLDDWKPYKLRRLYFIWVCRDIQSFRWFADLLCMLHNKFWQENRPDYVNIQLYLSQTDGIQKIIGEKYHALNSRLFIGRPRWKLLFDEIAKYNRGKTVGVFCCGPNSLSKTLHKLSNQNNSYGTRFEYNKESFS

[20] = biological target: NADPH oxidase 5 (Homo sapiens) (UniProt Q96PH1); experiment: compounds shifting NOX5 Amplex Red fluorescence – cell-based, HEK293-NOX5, NOX inhibitor project, primary screen (AID 1161); settings: HEK293-NOX5, ionomycin, 45 min, higher = more signal
Sequence of NADPH oxidase 5 (Homo sapiens) (Q96PH1 whole entry, looked up): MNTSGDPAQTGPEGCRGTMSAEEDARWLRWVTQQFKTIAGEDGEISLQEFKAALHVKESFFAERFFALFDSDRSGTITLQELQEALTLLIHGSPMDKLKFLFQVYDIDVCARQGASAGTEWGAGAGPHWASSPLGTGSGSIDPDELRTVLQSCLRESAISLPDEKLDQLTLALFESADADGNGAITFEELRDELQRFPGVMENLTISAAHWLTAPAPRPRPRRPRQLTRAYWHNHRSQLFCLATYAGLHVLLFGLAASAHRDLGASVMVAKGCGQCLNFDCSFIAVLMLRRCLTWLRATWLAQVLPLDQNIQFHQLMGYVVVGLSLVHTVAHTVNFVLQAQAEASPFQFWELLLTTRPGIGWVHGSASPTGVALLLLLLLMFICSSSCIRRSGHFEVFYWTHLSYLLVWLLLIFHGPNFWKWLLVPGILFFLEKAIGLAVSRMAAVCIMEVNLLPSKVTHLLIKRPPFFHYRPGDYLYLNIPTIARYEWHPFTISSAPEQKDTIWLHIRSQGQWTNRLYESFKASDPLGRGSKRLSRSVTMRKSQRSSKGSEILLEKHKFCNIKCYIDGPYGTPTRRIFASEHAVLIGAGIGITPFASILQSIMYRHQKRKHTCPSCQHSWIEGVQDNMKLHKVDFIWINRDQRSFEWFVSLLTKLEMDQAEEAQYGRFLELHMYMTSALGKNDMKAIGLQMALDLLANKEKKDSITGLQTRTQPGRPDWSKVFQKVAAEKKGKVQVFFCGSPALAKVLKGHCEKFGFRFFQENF

| Compound | composite z-score [1] | z-score [2] | z-score [3] | z-score [4] | z-score [5] | composite z-score [6] | composite z-score [7] | composite z-score (Torsin-1A (Homo sapiens) [8]) | composite z-score (Torsin-1A (Homo sapiens) [9]) | composite z-score [10] | z-score [11] | composite z-score [12] | z-score [13] | z-score [14] | z-score [15] | z-score [16] | z-score [17] | z-score [18] | z-score [19] | z-score [20] |
| --- | --- | --- | --- | --- | --- | --- | --- | --- | --- | --- | --- | --- | --- | --- | --- | --- | --- | --- | --- | --- |
| CCOC(=O)C[C@H]1[C@H](OC(=O)c2ccccc2-c2ccccc2)[C@@H](NC(=O)c2ccc3ccccc3c2)c2cc(OCCCO)ccc2N1C(=O)Cc1ccc(OC)cc1 | 0.23 | 0.0138 (inactive) | 0.619 (inactive) | 3.37 (inactive) | 0.654 (inactive) | -0.0096 | -0.128 | 0.0216 | 0.768 | -0.314 | -0.878 (inactive) | -0.241 | 4.15 (inactive) | 0.403 (inactive) | -0.681 (inactive) | 0.281 (inactive) | 0.12 | 0.0357 (inactive) | 1.02 (inactive) | 1.01 |
| C=C1C(=O)C=C2CN(C(=O)c3ccccc3)[C@@](Cc3ccc(OC)cc3)(C(=O)OC)[C@@H]12 | 0.458 | -3.68 (inactive) | 0.249 (inactive) | 0.387 (inactive) | 0.2 (inactive) | 1.72 | 0.863 | 0.124 | 0.319 | 0.193 | -1.79 (inactive) | 1.46 | 2.02 (inactive) | 0.368 (inactive) | 0.218 (inactive) | 1.23 (inactive) | -0.0615 | 0.427 (inactive) | 1.1 (inactive) | 2.68 |
| CO[C@H]1O[C@H](CO)[C@@H](OC(=O)Nc2ccccc2-c2ccccc2)[C@H](OC(=O)Nc2ccccc2)[C@H]1OC(=O)Nc1ccccc1 | 1.32 | -3.8 (inactive) | -0.589 (inactive) | -0.254 (inactive) | -2.07 (inactive) | 0.29 | 0.122 | 0.616 | 1.6 | 1.1 | 0.299 (inactive) | 0.0405 | 2.62 (inactive) | 0.772 (inactive) | 0.375 (inactive) | 0.521 (inactive) | 0.144 | -1.62 (inactive) | -1.72 (inactive) | -1.4 |
| CN(C)C(=O)[C@@]1(Cc2ccccc2CN=[N+]=[N-])COC(c2ccc(OCCCO)cc2)=N1 | 0.0037 | -3.16 (inactive) | -0.632 (inactive) | -1.34 (inactive) | -1.65 (inactive) | -0.0988 | -0.0288 | -0.184 | 0.715 | -1.22 | 2.37 (inactive) | 0.236 | 25.9 (active) | 11.1 (active) | 4.63 (inactive) | 1.67 (inactive) | 0.0188 | -4.96 (inactive) | -1.37 (inactive) | -3.41 |
| CCOC(=O)C[C@H]1[C@H](OC(=O)c2cc3ccccc3oc2=O)[C@@H](NC(=O)CC(C)C)c2cc(OCCCO)ccc2N1C(=O)Cc1ccc(OC)cc1 | 0.221 | -0.387 (inactive) | 1.19 (inactive) | 1.02 (inactive) | -0.505 (inactive) | 0.0665 | -0.128 | -0.0652 | 0.304 | 0.97 | -0.752 (inactive) | -0.193 | 5.95 (inactive) | 0.711 (inactive) | 0.863 (inactive) | 0.5 (inactive) | -0.0561 | 0.166 (inactive) | 0.381 (inactive) | 1.38 |
| CC(C)(C)OC(=O)CC[C@@]1(C(=O)NCCN2CCOCC2)N=C(c2ccc(OCCCO)cc2)O[C@@H]1c1ccccc1CN=[N+]=[N-] | -0.119 | 0.0704 (inactive) | -0.495 (inactive) | -0.277 (inactive) | 0.54 (inactive) | 1.01 | -0.0494 | -0.428 | 0.467 | -0.919 | -0.936 (inactive) | -0.0255 | 24.4 (active) | 11.3 (active) | 0.0031 (inactive) | 1.21 (inactive) | -0.464 | 0.73 (inactive) | 1.46 (inactive) | 1.54 |
| Cc1ccc(S[C@]2(C(=O)NCC(F)(F)F)CC(=O)N(Cc3ccccc3C(F)(F)F)[C@@H]2c2ccc(CO)cc2)cc1 | -0.186 | 0.518 (inactive) | 0.0205 (inactive) | -0.349 (inactive) | -0.163 (inactive) | -1 | -0.179 | -1.23 | 0.0748 | -0.972 | -0.262 (inactive) | 0.007 | 1.4 (inactive) | -0.107 (inactive) | -0.142 (inactive) | 0.135 (inactive) | -0.0621 | -2.02 (inactive) | 0.426 (inactive) | -0.0735 |
| C=CCC(OC(C)=O)[C@@H]1[C@@H](N(Cc2ccc(-c3cccc(C(F)(F)F)c3)o2)C(=O)Cc2ccc(F)cc2)c2cc(OCCCO)ccc2N1C(=O)Cc1ccc2ccccc2c1 (stereo not given in full) | -0.268 | -0.229 (inactive) | -1.1 (inactive) | -0.374 (inactive) | 0.767 (inactive) | -0.426 | -0.114 | -0.761 | -0.673 | 0.404 | -0.985 (inactive) | 0.0919 | 1.1 (inactive) | 0.135 (inactive) | -0.554 (inactive) | -0.135 (inactive) | -0.37 | -1.03 (inactive) | 0.896 (inactive) | 0.736 |
